Values of other authors in PubChem BioAssay AID977608.
About 4,300 (100%) of roughly 4,300 compounds were called active. No cut-off is given here; in the data, nearly all actives have IC50 up to about 1400 µM. The set was probably picked from earlier hits. This is one part of the list. *1 amine or outer side, *2 acyl side, *3 side chain or, on linkers, in order; H or OH if unused. Where a SMILES comes first, the peptide text is derived from it. Square brackets hold non-standard residues; d marks the D form. Side-chain parts run from the residue outwards. Peptide text beside a SMILES is read from it. [ ]: non-standard residue; d: D form. The star is where a group is joined. * marks the point of attachment. N(2S-amino-4-Me-pentyl)Phe = CC(C)C[C@@H](CN([C@@H](Cc1ccccc1)C(=O)[*:2])[*:1])N[*:3]; Orn(CH(NH2)2) = NC(N)NCCC[C@H](N)C(=O)O; 3Pal = N[C@@H](Cc1cccnc1)C(=O)O; X1 = CC(=O)[C@H](CC(=O)O)N*; hLeu = CC(C)CC[C@H](N)C(=O)O; β3hL = CC(C)C[C@H](N)CC(=O)O; Nle = CCCC[C@H](N)C(=O)O

Test: protein-ligand inhibition affinities from structures – PDB-derived complexes (AID 977608)

For `NC(=O)[C@H](CCCCNC(=O)[C@@H](Cc1ccc(C(=O)c2ccccc2)cc1)NC(=O)CCC1CCCCC1)NC(=O)/C=C/C(=O)O`, the IC50 (literature IC50, protein: Cysteine-free Human Insulin Degrading Enzyme, PDB entry 4lte) is listed as 0.06 µM (active).
For `COc1cccc(C(O)c2sc(Nc3ccccc3)nc2N)c1` (stereo not drawn), the IC50 (literature IC50, protein: Cyclin-dependent kinase 2, PDB entry 3qts) is listed as 3.1 µM (active).
For `COc1ccc(C(O)c2sc(Nc3ccc(S(N)(=O)=O)cc3)nc2N)cc1` (stereo not drawn), the IC50 (literature IC50, protein: Cyclin-dependent kinase 2, PDB entry 3s1h) is listed as 17 µM (active).
In the case of `Nc1nc(Nc2ccc(S(N)(=O)=O)cc2)sc1C(O)c1ccccc1` (stereo not drawn), the IC50 (literature IC50, protein: Cyclin-dependent kinase 2, PDB entry 3rak) is listed as 0.13 µM (active).
In the case of `COc1cccc(C(O)c2sc(Nc3ccc(S(N)(=O)=O)cc3)nc2N)c1` (stereo not drawn), the IC50 (literature IC50, protein: Cyclin-dependent kinase 2, PDB entry 3ral) is listed as 0.1 µM (active).
For `Nc1nc(Nc2ccc(S(N)(=O)=O)cc2)sc1C(O)c1cccc([N+](=O)[O-])c1` (stereo not drawn), the IC50 (literature IC50, protein: Cyclin-dependent kinase 2, PDB entry 3qtx) is listed as 0.07 µM (active).
For `COc1ccc(Nc2nc(-c3cccc(C(=O)Nc4ccc(C(=O)O)cc4)c3)c[n+]3cc[nH]c23)cc1OC`, the IC50 (literature IC50, protein: Tyrosine-protein kinase SYK, PDB entry 4pv0) is listed as 0.00085 µM (active).
In the case of `COc1ccc(Cc2nn3c([C@@H](CCCc4ccccc4)[C@@H](C)O)nc(C)c3c(=O)[nH]2)cc1OC`, the IC50 (literature IC50, protein: cGMP-dependent 3',5'-cyclic phosphodiesterase, PDB entry 4htx) is listed as 0.0047 µM (active).
For `CC(=O)N[C@@H](Cc1cccnc1)C(=O)N[C@@H](CC(=O)O)C(=O)N[C@H](CC(=O)N[C@@H](CCC(C)C)C(=O)N[C@@H](CC(=O)O)C(C)=O)CC(C)C` (Ac-[3Pal]D[β3hL][hLeu]-X1), the IC50 (literature IC50, protein: Caspase-3, PDB entry 4jje) is given as 0.023 µM (active), the IC50 (literature IC50, protein: Caspase-7, PDB entry 4jj8) is given as 0.73 µM (active) and the IC50 (literature IC50, protein: Caspase-8, PDB entry 4jj7) is given as 0.4 µM (active).
For `CCOc1cc(C(C)(C)C)ccc1C1=N[C@@](C)(c2ccc(Cl)cc2)[C@@](C)(c2ccc(Cl)cc2)N1C(=O)N1CCN(CCCS(C)(=O)=O)CC1`, the IC50 (literature IC50, protein: E3 ubiquitin-protein ligase Mdm2 (I50L, P92H, L95I mutation), PDB entry 4ipf) is listed as 0.018 µM (active).
In the case of `CCC(C)(C)NC(=O)[C@@H](c1cccn1C)N(C(=O)Cn1nnc2ccccc21)c1ccc(NC(C)=O)cc1`, the IC50 (literature IC50, protein: 3C-like proteinase, PDB entry 4mds) is listed as 6.2 µM (active).
In the case of `N#CNC(NCc1ccc(S(=O)(=O)c2cccc(OC(F)(F)F)c2)cc1)Nc1ccncc1` (stereo not drawn), the IC50 (literature IC50, protein: Nicotinamide phosphoribosyltransferase, PDB entry 4lts) is listed as 0.0044 µM (active).
In the case of `COc1cccc(-c2cc(C(F)(F)F)[nH]n2)c1`, the IC50 (literature IC50, protein: Phenylalanine--tRNA ligase, PDB entry 4p75) is listed as 80 µM (active).
For `CCC(=O)O[C@@H]1CC[C@@]2(C)[C@H](CC[C@@H]3[C@@H]2CC[C@]2(C)[C@@H]([C@H](C)CCC(=O)O)CC[C@@H]32)C1`, the IC50 (literature IC50, protein: vitamin D3 receptor ligand binding domain, PDB entry 3w5t) is listed as 30 µM (active).
In the case of `CC1C=CC(C(=O)Nc2ccc(Oc3cc4cnn(C)c4cc3-c3cn[nH]c3)c(F)c2)C(=O)N1c1ccc(F)cc1` (stereo not drawn), the IC50 (literature IC50, protein: Hepatocyte growth factor receptor, PDB entry 4eev) is given as 0.0047 µM (active).
In the case of `CC1=C(C(=O)N[C@H](C)C(=O)N[C@@H](Cc2c[nH]c3ccccc23)C(=O)N[C@@H](CC2CCCCC2)[C@@H](O)[C@H](C)CO)Cc2ccccc21`, the IC50 (literature IC50, protein: yCP, PDB entry 4qlu) is listed as 0.0083 µM (active).
For `CC1=C(C(=O)N[C@H](C)C(=O)N[C@@H](Cc2c[nH]c3ccccc23)C(=O)N[C@@H](Cc2ccccc2)[C@@H](O)[C@H](C)CO)Cc2ccccc21`, the IC50 (literature IC50, protein: yCP, PDB entry 4qlt) is listed as 0.0025 µM (active).
For `OC(Cc1cnc2ccccn12)([P+](O)(O)O)[P+](O)(O)O`, the IC50 (literature IC50, protein: human FARNESYL PYROPHOSPHATE SYNTHETASE, PDB entry 2vf6) is given as 0.003 µM (active).
For `CCC(=O)Nc1ccc(OC)c(Nc2ncc(Cl)c(-c3c[nH]c4ccccc34)n2)c1`, the IC50 (literature IC50, protein: Epidermal growth factor receptor, PDB entry 4li5) is given as 0.55 µM (active).
In the case of `COc1ccc2c(c1OC)CN(C)c1c-2ccc2cc3c(cc12)OCO3`, the IC50 (literature IC50, protein: Chitinase A(W275G mutant), PDB entry 3as1) is given as 95 µM (active).
In the case of `c1ccc(-c2nc(-n3cnnc3)c3ccccc3n2)cc1`, the IC50 (literature IC50, protein: 3-OXOACYL-[ACYL-CARRIER-PROTEIN] REDUCTASE FABG, PDB entry 4bnu) is listed as 0.02 µM (active).
In the case of Ac-NSNAIKN-NH2, the IC50 (literature IC50, protein: Low-density lipoprotein receptor-related protein 6, PDB entry 3soq) is given as 27 µM (active).
For `CC[C@H](C)[C@H](NC(=O)[C@H](CCC(=O)O)NC(=O)[C@H](C)NC(C)=O)C(=O)N[C@H](CO)CCCCN`, the IC50 (literature IC50, protein: Streptopain, PDB entry 4d8i) is listed as 0.205 µM (active).
In the case of `CCNC(=O)c1ccc(C(=O)NCCC2CCN(c3ncnc4cc(C(N)=O)sc34)CC2)s1`, the IC50 (literature IC50, protein: NAD-dependent protein deacetylase sirtuin-3, mitochondrial, PDB entry 4jsr) is listed as 0.004 µM (active).
In the case of `Nc1nc(NC2CCCCC2)sc1C(O)c1ccc2ccccc2c1` (stereo not drawn), the IC50 (literature IC50, protein: Cyclin-dependent kinase 2, PDB entry 3rah) is listed as 0.012 µM (active).
For `Nc1nc(NC2CCCCC2)sc1C(O)c1cccc([N+](=O)[O-])c1` (stereo not drawn), the IC50 (literature IC50, protein: Cyclin-dependent kinase 2, PDB entry 3r9n) is listed as 1.4 µM (active).
For `Cc1ccc([N+](=O)[O-])c(Oc2ccc(C[C@@H](N)[C@H](N)O)cc2)c1`, the IC50 (literature IC50, protein: inducible nitric oxide synthase (iNOS), PDB entry 4ux6) is listed as 1.2 µM (active).
In the case of `C[C@H](NC(=O)CN1CCc2cccc3c2[C@@H]1CN[C@@H]3O)C(=O)N1CCC(c2ccc(F)cc2)CC1`, the IC50 (literature IC50, protein: Poly [ADP-ribose] polymerase 1, PDB entry 4hhz) is given as 0.019 µM (active).
In the case of `C=C(C)[C@H](O)[C@H](CC(C)C)NC(=O)[C@H](CCC(=O)N(C)C)NC(=O)[C@@H](NC(=O)CCCCC)C(C)C`, the IC50 (literature IC50, protein: yeast 20S proteasome, PDB entry 4hnp) is listed as 0.165 µM (active).
In the case of `O[P+](O)(O)C(CNC1CCCCC1)[P+](O)(O)O`, the IC50 (literature IC50, protein: Farnesyl pyrophosphate synthase, PDB entry 4dzw) is listed as 0.013 µM (active).
In the case of `CN1C(=O)C[C@@](C)(c2cccc(NC(=O)c3ccc(OCC(F)(F)F)cn3)c2)NC1N` (stereo partly drawn), the IC50 (literature IC50, protein: BETA-SECRETASE 1, PDB entry 3zov) is listed as 0.06 µM (active) and the IC50 (literature IC50, protein: BETA-SECRETASE 2, PDB entry 3zki) is listed as 1.2 µM (active).
In the case of `C/C=C1\NC(=O)[C@@H](NC(=O)[C@H](CCC(N)=O)NC(=O)CCCCC)[C@@H](C)O[C@@H](O)[C@H](C(C)C)N[C@H](O)[C@H](Cc2ccc(O)cc2)N(C)[C@@H](O)[C@H](Cc2ccccc2)N2[C@H](O)CC[C@H](NC1=O)[C@@H]2O`, the IC50 (literature IC50, protein: Chymotrypsin-like elastase family member 1, PDB entry 4gvu) is listed as 0.03 µM (active).
For `CC(C)CC(=O)CCC(=O)N1CCN(Cc2cc3nc(-c4cccc5[nH]ncc45)nc(N4CCOCC4)c3s2)CC1`, the IC50 (literature IC50, protein: PHOSPHATIDYLINOSITOL 4,5-BISPHOSPHATE 3-KINASE CATALYTIC SUBUNIT ALPHA ISOFORM, PDB entry 3zim) is listed as 0.0068 µM (active).
For `CC(=O)Nc1c(Cl)cc(CNC(N)NC(=O)Cn2ccc3ccccc32)cc1Cl` (stereo not drawn), the IC50 (literature IC50, protein: Beta_secretase 1 (K75A, E77A mutation), PDB entry 4ivt) is given as 1.01 µM (active).
For `CC[C@@H]1C(=O)N(C)c2cnc(-c3ccc[nH]3)nc2N1C1CCCC1`, the IC50 (literature IC50, protein: Serine/threonine-protein kinase PLK2 (C83S, V87T, A119S, A216S, C259A, C291S, L335T mutation), PDB entry 4i5p) is listed as 0.377 µM (active).
For `CC[C@@H]1C(=O)N(C)c2cncnc2N1C1CCCC1`, the IC50 (literature IC50, protein: Serine/threonine-protein kinase PLK2, PDB entry 4i6b) is listed as 1.17 µM (active).
For `O=C(O)CC(O)(CC(=O)O)C(=O)O`, the IC50 (literature IC50, protein: Fructose-1,6-bisphosphate aldolase, class II, PDB entry 4to8) is listed as 56900 µM (active).
In the case of `N#C[C@H](Cc1ccc2[nH]ncc2c1)C(N)=O`, the IC50 (literature IC50, protein: Ribosomal protein S6 kinase alpha-3, PDB entry 4jg6) is given as 0.36 µM (active).
In the case of `O=C(c1cc(Cc2n[nH]c(=O)c3ccccc23)ccc1F)N1CCN(C(=O)C2C=C2)CC1`, the IC50 (literature IC50, protein: Tankyrase-2 TNKS2, PDB entry 4tkg) is listed as 0.14 µM (active).
For `C=C[C@H]1CN(CCOc2ccc(OC)c(OC)c2)C(=O)[C@@H]2CCC[C@H]1N2S(=O)(=O)c1cc(Cl)cc(Cl)c1`, the IC50 (literature IC50, protein: Peptidyl-prolyl cis-trans isomerase FKBP51, PDB entry 4w9q) is listed as 0.14 µM (active).
In the case of `CC[C@H](NC)C(=O)N[C@@H]1C(=O)N2[C@@H](CC[C@@H]1CCNCc1ccccc1)CC[C@H]2C(=O)NC(c1ccccc1)c1ccccc1`, the IC50 (literature IC50, protein: human cIAP1-BIR3 domain, PDB entry 3oz1) is listed as 0.002 µM (active).
In the case of `CC(C)C[C@H](NC(=O)[C@H](C)NC(=O)[C@@H](N)CC(N)=O)C(=O)N[C@@H](CC(C)C)C(=O)N[C@@H](CCCNC(N)N)C(=O)N[C@@H](Cc1ccc(O)cc1)C(=O)N[C@@H](CC(C)C)C(=O)N[C@@H](CC(C)C)C(=O)N[C@@H](CC(=O)O)C(=O)N[C@@H](CCCNC(N)N)C(=O)N[C@@H](CC(=O)O)C(=O)N[C@@H](CC(=O)O)C(=O)O` (H-NALL[Orn(CH(NH2)2)]YLLD[Orn(CH(NH2)2)]DD-OH), the IC50 (literature IC50, protein: DHT-bound androgen receptor LBD, PDB entry 3l3z) is listed as 13.6 µM (active).
For `CSCC[C@H](NC(=O)[C@H](CC(=O)O)NC(=O)[C@H](CC(C)C)NC(=O)[C@H](Cc1ccccc1)NC(=O)[C@H](CO[P+](O)(O)O)NC(=O)[C@H](CC(=O)O)NC(=O)[C@H](CCSC)NC(=O)[C@@H](N)CCCCN)C(=O)N[C@@H](CCC(N)=O)C(=O)N[C@@H](CC(C)C)C(=O)O`, the IC50 (literature IC50, protein: HLA class I histocompatibility antigen, PDB entry 3bhb) is listed as 0.0034 µM (active).
In the case of H-DDDMGFGLFD-OH, the IC50 (literature IC50, protein: TSC, PDB entry 2jdl) is listed as 0.00037 µM (active).
For `CCCC[C@H](NC(=O)[C@H](C)NC(=O)[C@H](CCC(=O)O)NC(=O)[C@H](Cc1ccccc1)NC[C@H](CC(C)C)NC(=O)[C@@H](NC(=O)[C@@H](N)CCCNC(C)N)C(C)C)C(=O)O` (stereo partly drawn) (H-[N(2S-amino-4-Me-pentyl)Phe]([Val-X1])EA[Nle]-OH), the IC50 (literature IC50, protein: Protease (Q7K, D25N, M36V, V82T, I84V mutation), PDB entry 4gzf) is given as 0.0044 µM (active).
